# PriA SSB inh – inhibitors of Klebsiella pneumoniae PriA binding to SSB C-terminal tail, primary screen, biochemical, AlphaScreen; AID 1272365, 2023; AlphaScreen SSBct-PriA binding, biotinylated peptide; PriA–SSB C-terminal tail interaction (Klebsiella pneumoniae); inhibition, % at 33 µM; hit rate 0.6% among 430,000; in the data active = inhibition mostly above about 37%, no sharp cut-off; inactive = mostly below about 20%;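 note: plate controls were negative control peptide for no effect and reference peptide for full effect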
# PrPC surface inh – inhibitors of human cell surface prion protein PrPC, primary screen, cell-based, TR-FRET. Major prion protein (Homo sapiens), P04156. TR-FRET read-out. inhibition, % at 13.8 µM. hit rate 0.43% among 370,000; in the data active = inhibition above about 24%; note: 0% = median of the test wells and 100% = reference compound wells
# PrP UTR inh – inhibition of PrP 5' UTR reporter expression; cell-based PrP 5' UTR mRNA reporter, plate reader; inhibition, % (concentration not given with the values); hit rate 0.35% among 340,000; in the data active = inhibition above about 52%; note: 0 = median of the neutral control wells
# MazEF act – activators of E. coli MazEF toxin-antitoxin RNase, primary screen, biochemical, fluorescence, uHTS; Endoribonuclease toxin MazF (Escherichia coli (strain K12)), P0AE70; FAM/BHQ RNA-DNA oligo cleavage fluorescence, 5 h; activation, % at 20 µM; hit rate 0.32% among 350,000; in the data active = activation above about 50%
# Target sequence (P0AE70 whole entry, looked up): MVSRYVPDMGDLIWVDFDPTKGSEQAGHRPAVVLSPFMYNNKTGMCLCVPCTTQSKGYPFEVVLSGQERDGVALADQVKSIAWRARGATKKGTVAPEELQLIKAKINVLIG
# PfHsp40 rescue – rescue of yeast from PfHsp40 toxicity, primary screen, S. cerevisiae, ATP luminescence; hit rate 0.68% among 340,000; S. cerevisiae expressing PfHsp40, growth rescue; AID 504582, 2011; growth rescue, % at 12.5 µM; in the data active = growth rescue above about 28%, passing the limit was not always enough;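 note: yeast W303a lacking pdr1 and pdr3 grown in galactose medium; growth measured after three days at 30 °C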
# Active calls of the source: *; . = not tested or not shown; + = active, no number. In the library only some 1.8% were active in any assay of this set; here they are far more common.
SMILES,PriA SSB inh,PrPC surface inh,PrP UTR inh,MazEF act,PfHsp40 rescue
COc1ccc(N(C(=O)c2cnccn2)C(C(=O)NCc2ccccc2)c2ccc(O)cc2)cc1 (stereo not given),-6.1,-6.4,-46.2,5.3,0.9
Fc1ccc2c(c1)C(c1ccc(N3CCOCC3)cc1)=NNC(c1cccs1)=N2,40.4*,.,-19.3,1.5,0.9
O=C(NN=C(c1ccccc1)c1ccccn1)c1ccccc1,-4.7,3.1,11.3,5.7,44.4*
Cc1cccc(Nc2nc(N)c([N+](=O)[O-])c(N3CCCC(C)C3)n2)c1 (stereo not given),38.2,2.0,-17.7,1.2,165.8*
Oc1ccc(C=NNc2ccnc3cc(Cl)ccc23)c(O)c1,-6.8,.,.,.,.
CCOC(=O)c1sc(NC(=O)c2cc3c(ccc4ccccc43)oc2=O)cc1C,-12.0,.,.,.,.
N#CC(c1cccc(Cl)c1)c1ncc(C(F)(F)F)cc1Cl (stereo not given),-38.6,0.5,-7.0,4.9,1.7
Cc1oncc1C(=O)Nc1ccc2c(c1)CCC(=O)N2,-7.0,.,.,.,.
O=C(Nc1ccc2c(c1)OCO2)NC1CCN(Cc2ccccc2)CC1,5.7,.,0.5,-7.2,1.3
CCCN1CCCc2cc(CCNS(=O)(=O)Cc3ccccc3)ccc21,94.5*,.,.,.,.
CCCN1CCCc2cc(CCNC(=O)C(=O)Nc3ccon3)ccc21,56.0*,.,.,.,.
O=c1[nH]c(-c2ccccn2)nc2ccccc12,42.0*,-0.4,-33.5,-4.3,-1.2
COC(=O)C1=NN(C(C)=O)C2(CC(=O)N(c3cc(C)cc(C)c3)C2=O)C1 (stereo not given),7.0,0.7,-29.9,3.5,2.4
Cc1cccc(N2CCN(S(=O)(=O)c3cccc4nonc34)CC2)c1C,39.2*,0.7,-17.5,-0.6,0.9
N#CC(c1ccccc1)C1CCN(Cc2ccccc2)CC1 (stereo not given),6.6,4.3,-21.2,5.6,0.8
NC(=O)NN=Cc1c(O)ccc2oc3c(c12)CCCC3,3.5,.,.,.,.
CC(C)c1c(O)ccc2c1CC[C@H]1C(C)(C)CCC[C@]21C,-1.3,-4.2,-13.3,1.2,111.7*
COc1cc(/C=C2\SC(=NS(=O)(=O)c3ccccc3)NC2=O)c([N+](=O)[O-])cc1OC,0.4,.,.,.,.
N=c1n(CC(=O)c2ccc([N+](=O)[O-])cc2)c2ccccc2n1Cc1ccc(Cl)cc1,4.5,-2.9,1.1,177.8*,0.5
O=S1(=O)c2ccc(N3CCSCC3)cc2Oc2ccccc2CN1Cc1cn(Cc2cccc(C(F)(F)F)c2)nn1,.,9.2,.,.,.
CCOC(=O)C1=Nc2ccccc2C1=[N+]=[N-],-3.9,19.1,-16.5,-0.3,33.4*
Brc1ccc2c(c1)C(c1ccc(N3CCOCC3)cc1)=NNC(c1cccs1)=N2,12.6,-7.1,-27.9,9.2,0.3
O=c1cc(-c2ccccn2)[nH]c(-c2ccccn2)c1,96.0*,.,.,.,.
O=S(=O)(N[C@@H]1C[C@H]2CC[C@@H]1C2)c1cccs1,-2.0,-4.3,-9.9,-7.8,2.4
CO/N=C/c1ccc(N2CCN(C)CC2)c([N+](=O)[O-])c1,+,.,.,.,.
SMILES,PriA SSB inh,PrPC surface inh,PrP UTR inh,MazEF act,PfHsp40 rescue
CON=Cc1ccc(Sc2ccccc2N)c([N+](=O)[O-])c1,52.1*,.,.,.,.
O=P(Oc1ccccc1)(Oc1ccccc1)C(O)c1ccc(Cl)cc1 (stereo not given),-11.2,5.5,3.2,-0.9,140.2*
CC(=O)NC(CC(=O)NNC(=O)c1cc2ccccc2cc1O)c1ccccc1 (stereo not given),-5.6,-10.4,-9.5,2.9,78.5*
O=S(=O)(C1CC1)N1CC(c2nc(-c3ccco3)no2)C1,-12.0,.,.,.,.
C[n+]1c(-c2ccccc2)cc2c(=Cc3ccccc3)c3ccccc3n21,30.8,-40.6,-13.8,18.5,169.7*
O=C(NCCCn1ccnc1)C(=O)Nc1ccc2c(c1)N(S(=O)(=O)c1cccs1)CCC2,51.0*,.,.,.,.
O=C(NCCCn1ccnc1)Nc1cc(Cl)cc(Cl)c1,56.5*,.,.,.,.
CC1CCN(S(=O)(=O)c2ccc(C(=O)Nc3nnc(C4CC4)o3)cc2)CC1,-4.2,2.5,-8.0,2.2,58.0*
Cc1cc(Br)ccc1NC(=O)CSc1cccc2cccnc12,82.4*,.,.,.,.
COCCCNC(=O)c1ccc(Cn2c(=O)c3ccccc3n(CC(=O)NCCc3ccc(OC)c(OC)c3)c2=O)cc1,2.4,3.5,-19.5,-1.8,-1.2
O=C(C1CC2C=CC1C2)N1CCc2cc(S(=O)(=O)NC3CCCC3)ccc21 (stereo not given),4.0,.,.,.,.
C=C1C(=O)O[C@@H]2C[C@@H](C)[C@@H]3C4OC4C(=O)[C@@]3(C)[C@@H](O)[C@H]12 (stereo not given in full),-22.6,36.1*,-58.3,8.9,2.7
COc1cccc(C(=O)Nc2nnc(Cc3ccc(S(=O)(=O)C(C)C)cc3)o2)c1,-3.0,.,.,.,.
COc1cccc(NC(=O)C/C(C)=N/NC(=O)c2ccccc2Cl)c1,.,1.7,-23.7,2.1,38.6*
C=CCC[C@@H](Cc1ccc(F)cc1)C(=O)OC[C@@H](Cc1c[nH]c2ccccc12)NC(=O)[C@H](CC=C)CC(=O)NCCO,20.1,-1.5,-12.7,3.3,14.5
O=C(NC1CCCCCCC1)c1ccc(F)cc1,-4.2,8.6,-73.2,9.2,-0.4
Cc1ccc(Cl)cc1S(=O)(=O)NCCn1ccnc1C1CC1,-11.0,.,.,.,.
CCC(C(=O)Nc1nc(-c2ccccn2)cs1)c1ccccc1 (stereo not given),100.2*,.,.,.,.
COC(=O)c1ccc(CSc2ccc(NC(=O)c3ccco3)nn2)o1,0.0,.,.,.,.
CC(C)Cc1nc2sc3c(c2c(=O)n1N)CC(C(C)C)OC3 (stereo not given),-3.4,2.4,0.0,7.8,-0.3
COc1cc(NCCC(=O)c2cccs2)c(OC)cc1Cl,39.5*,-9.0,-3.5,0.9,0.9
FC(F)Sc1ccc(NC(=S)NC(c2ccccc2)c2ccccc2)cc1,-13.5,1.0,-13.0,127.1*,4.1
C=CCN1C(=O)/C(=C2/Sc3ccccc3N2CCCS(=O)(=O)O)SC1=S,12.3,-27.1,-3.1,-10.6,-0.5
COc1ccccc1CNC(=O)CCC(=O)N1CCOc2ccc(C)cc21,2.4,-5.2,-10.0,12.8,2.8
O=c1c(-c2cc3ccccc3o2)[n+]([O-])c2ccccc2n1OCc1ccccn1,-10.9,-20.6,-54.4,119.4*,-0.1
SMILES,PriA SSB inh,PrPC surface inh,PrP UTR inh,MazEF act,PfHsp40 rescue
CCOn1c(=O)c(-c2ccc(Br)cc2)[n+]([O-])c2ccccc21,-11.1,-2.4,-13.2,2.6,0.4
COC(=O)COc1ccc(C)cc1-n1nc2ccccc2n1,2.6,14.8,-13.3,-0.3,43.6*
CN(Cc1ccccc1F)C(=O)c1ccc(Oc2ccccc2)cc1,-33.0,1.9,-14.8,-8.4,15.9
Cc1occc1C(=O)NC(C)C12CC3CC(CC(C3)C1)C2 (stereo not given),-10.9,-0.8,-1.6,-12.0,104.7*
O=S1(=O)CCC(NS(=O)(=O)/C=C/c2ccccc2)C1 (stereo not given),-0.2,3.3,-6.2,4.4,-0.8
Cc1ccc(CSC2=NCCN2S(=O)(=O)c2ccc(C)cc2)cc1,.,11.9,.,-5.1,.
